{"source": "PubChem BioAssay (EPA / NIEHS)", "note": "Inconclusive results are not listed. Active and inactive are the calls of the source. How the source made its calls: active means hit-call score of the fitted dose curve at least 0.9, where 1 is the maximum; inconclusive means response in the unintended direction; inactive means score below 0.9.", "data": [{"biological_target": "Estrogen receptor beta (Homo sapiens) (UniProt Q92731)", "sequence (Q92731 whole entry, looked up, the tested form may be a part)": "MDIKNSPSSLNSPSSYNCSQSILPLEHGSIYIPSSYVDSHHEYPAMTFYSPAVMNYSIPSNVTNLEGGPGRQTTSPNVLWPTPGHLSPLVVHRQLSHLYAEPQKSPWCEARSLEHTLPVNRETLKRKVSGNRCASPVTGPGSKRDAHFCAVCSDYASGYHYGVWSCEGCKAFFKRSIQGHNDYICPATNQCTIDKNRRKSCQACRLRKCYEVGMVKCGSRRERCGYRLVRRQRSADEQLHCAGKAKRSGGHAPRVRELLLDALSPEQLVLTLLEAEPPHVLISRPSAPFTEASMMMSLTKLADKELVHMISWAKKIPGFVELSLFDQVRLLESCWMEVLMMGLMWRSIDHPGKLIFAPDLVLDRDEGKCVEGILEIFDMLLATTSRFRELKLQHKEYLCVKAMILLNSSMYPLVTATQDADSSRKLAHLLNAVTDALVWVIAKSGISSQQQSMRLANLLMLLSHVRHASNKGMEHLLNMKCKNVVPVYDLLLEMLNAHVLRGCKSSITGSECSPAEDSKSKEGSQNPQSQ", "test": "OT_ER_ERbERb_0480: Odyssey Thera (OT) 8-hour HEK293T Protein-Complementation Assay for Estrogen Receptor-beta/-beta Homodimer (AID 2283357);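 further: active means signal gain over DMSO baseline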", "summary_of_the_method": "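Fluorescence gain from complemented reporter fragments on ER-beta LBD homodimer in HEK293T was quantified against DMSO controls after 8 h treatment, fixation in 4% formaldehyde and Draq5 staining.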", "values": [{"smiles": "OCc1cccc(Oc2ccccc2)c1", "AC50": "47.7 µM (active)"}, {"smiles": "CC1CCC(C(C)C)C(O)C1", "note": "(centres undefined)", "outcome": "inactive"}, {"smiles": "CCOC(=O)c1ccc(N)cc1", "outcome": "inactive"}, {"smiles": "CCCCCCCCCCCCCC(=O)OCC(O)CO", "note": "(centres undefined)", "outcome": "inactive"}, {"smiles": "C=C1CC[C@H](O)C/C1=C/C=C1\\CCC[C@]2(C)[C@@H]([C@H](C)/C=C/[C@H](C)C(C)C)CC[C@@H]12", "outcome": "inactive"}, {"smiles": "BrCc1cccc(Oc2ccccc2)c1", "AC50": "60.7 µM (active)"}, {"smiles": "Nc1ccc(N)c2c1C(=O)c1ccccc1C2=O", "outcome": "inactive"}, {"smiles": "O=C(Nc1ccc2c(O)c(N=Nc3ccc(N=Nc4ccc(S(=O)(=O)O)cc4)cc3)c(S(=O)(=O)O)cc2c1)c1ccccc1", "outcome": "inactive"}, {"smiles": "CCCCOC(=O)CCCCCCCC(=O)OCCCC", "outcome": "inactive"}, {"smiles": "Nc1ccc2cc(S(=O)(=O)O)cc(O)c2c1N=Nc1ccccc1C(F)(F)F", "outcome": "inactive"}, {"smiles": "CCc1ccc(O)cc1", "outcome": "inactive"}, {"smiles": "CCCCC(CC)COC(=O)c1ccc(O)cc1", "note": "(centres undefined)", "AC50": "0.91 µM (active)"}, {"smiles": "C[C@H]1O[C@@H](O[C@H]2[C@@H](O)C[C@H](O[C@H]3[C@@H](O)C[C@H](O[C@H]4CC[C@@]5(C)[C@H](CC[C@@H]6[C@@H]5C[C@@H](O)[C@]5(C)[C@@H](C7=CC(=O)OC7)CC[C@]65O)C4)O[C@@H]3C)O[C@@H]2C)C[C@H](O)[C@@H]1O", "outcome": "inactive"}, {"smiles": "CC(C)CCCCCCc1ccc(OCCOCCO)cc1", "AC50": "38.6 µM (active)"}, {"smiles": "Nc1ccccc1[N+](=O)[O-]", "outcome": "inactive"}, {"smiles": "CCc1cc(Cc2cc(CC)cc(C(C)(C)C)c2O)c(O)c(C(C)(C)C)c1", "outcome": "inactive"}, {"smiles": "C=CC(=O)OCCCC", "outcome": "inactive"}, {"smiles": "CCCCC(CC)COC(C)=O", "note": "(centres undefined)", "outcome": "inactive"}]}, {"biological_target": "human Peroxisome Proliferator-activated Receptor alpha (PPARa), PPARA (gene 5465) (UniProt Q07869)", "sequence (Q07869 whole entry, looked up)": "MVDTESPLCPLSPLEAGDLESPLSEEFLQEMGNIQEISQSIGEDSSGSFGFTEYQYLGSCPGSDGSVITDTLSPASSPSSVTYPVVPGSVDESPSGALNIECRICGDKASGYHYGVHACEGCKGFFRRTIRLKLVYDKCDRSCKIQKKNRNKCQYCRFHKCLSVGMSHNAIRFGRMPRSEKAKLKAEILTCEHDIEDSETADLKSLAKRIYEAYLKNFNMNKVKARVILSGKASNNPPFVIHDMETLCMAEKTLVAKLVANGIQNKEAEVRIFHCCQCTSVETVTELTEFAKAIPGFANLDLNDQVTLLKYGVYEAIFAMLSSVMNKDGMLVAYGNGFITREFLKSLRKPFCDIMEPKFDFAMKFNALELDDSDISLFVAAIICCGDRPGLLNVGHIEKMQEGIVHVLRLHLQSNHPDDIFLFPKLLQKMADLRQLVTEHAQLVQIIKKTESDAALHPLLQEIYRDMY", "test": "NVS_NR_hPPARa: NovaScreen (NVS) Nuclear Receptor Binding Assay for human Peroxisome Proliferator-activated Receptor alpha (PPARa) (AID 2283359);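 further: activity means loss of TR-FRET signal versus DMSO baseline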", "summary_of_the_method": "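One-hour incubation, cell-free extracted protein, TR-FRET binding readout; signal loss vs DMSO scored. Screen: 25 uM duplicates, confirmatory dose series for actives.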", "values": [{"smiles": "CCOc1ccc(N=Nc2ccc(C=Cc3ccc(N=Nc4ccc(OCC)cc4)cc3S(=O)(=O)O)c(S(=O)(=O)O)c2)cc1", "AC50": "9.11 µM (active)"}, {"smiles": "Nc1ccc2cc(S(=O)(=O)O)cc(O)c2c1N=Nc1ccccc1C(F)(F)F", "AC50": "0.155 µM (active)"}, {"smiles": "CCCCC(CC)COC(=O)c1ccc(O)cc1", "note": "(centres undefined)", "outcome": "inactive"}]}, {"biological_target": "PGR (gene 5241) (UniProt P06401)", "sequence (P06401 whole entry, looked up)": "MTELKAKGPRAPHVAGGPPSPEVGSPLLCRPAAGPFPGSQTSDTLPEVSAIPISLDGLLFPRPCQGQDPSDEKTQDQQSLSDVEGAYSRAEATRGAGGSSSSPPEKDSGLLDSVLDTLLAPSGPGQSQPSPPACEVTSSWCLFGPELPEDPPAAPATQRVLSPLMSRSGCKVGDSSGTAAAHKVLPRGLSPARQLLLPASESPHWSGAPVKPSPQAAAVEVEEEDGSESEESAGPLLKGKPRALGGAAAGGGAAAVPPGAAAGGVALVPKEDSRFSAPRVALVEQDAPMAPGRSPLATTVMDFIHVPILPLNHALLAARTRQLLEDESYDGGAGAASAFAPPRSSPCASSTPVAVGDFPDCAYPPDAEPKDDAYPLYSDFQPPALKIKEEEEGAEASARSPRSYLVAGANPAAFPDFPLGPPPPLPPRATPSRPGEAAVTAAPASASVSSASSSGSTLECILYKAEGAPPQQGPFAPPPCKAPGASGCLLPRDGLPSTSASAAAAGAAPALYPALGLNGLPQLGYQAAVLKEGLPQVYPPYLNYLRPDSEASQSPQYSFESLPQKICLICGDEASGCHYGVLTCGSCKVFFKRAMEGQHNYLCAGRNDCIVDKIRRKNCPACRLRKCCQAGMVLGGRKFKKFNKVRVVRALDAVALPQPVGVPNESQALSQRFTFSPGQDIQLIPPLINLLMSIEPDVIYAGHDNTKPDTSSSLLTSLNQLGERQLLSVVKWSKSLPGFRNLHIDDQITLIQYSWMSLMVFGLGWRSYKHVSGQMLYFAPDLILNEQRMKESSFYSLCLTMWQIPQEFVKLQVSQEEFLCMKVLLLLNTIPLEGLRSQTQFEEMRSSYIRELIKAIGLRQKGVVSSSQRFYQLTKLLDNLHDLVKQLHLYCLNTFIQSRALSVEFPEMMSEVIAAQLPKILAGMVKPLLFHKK", "test": "NVS_NR_hPR: NovaScreen (NVS) Nuclear Receptor Binding Assay for human Progestron Receptor (PR) (AID 2283360);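 further: active means loss of bound radioligand signal versus DMSO baseline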", "summary_of_the_method": "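Radioligand competition binding on receptor extracted from T47D cells, read by scintillation counting 18 h after dosing. Loss of signal versus DMSO; primary screen in duplicate at 25 uM, actives followed in concentration series.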", "values": [{"smiles": "COc1ccc(CCN2CCC(Nc3nc4ccccc4n3Cc3ccc(F)cc3)CC2)cc1", "outcome": "inactive"}, {"smiles": "Oc1c(Cl)cc(Cl)c(Cl)c1Cc1c(O)c(Cl)cc(Cl)c1Cl", "outcome": "inactive"}, {"smiles": "CN(c1nccc(=O)[nH]1)C1CCN(c2nc3ccccc3n2Cc2ccc(F)cc2)CC1", "outcome": "inactive"}]}]}
